Test results: PubChem BioAssay AID1347417 (National Center for Advancing Translational Sciences (NCATS), 2020)
Screen size: about 120,000 compounds; about 5,300 (4.4%) were called active. Entries that show only a call come without a potency. Another 22% or so got no clear call; they are omitted. For the sample, actives were picked, then their nearest neighbours and some compounds at random. Values without a mark were called inactive. Calls come from the whole dose curve; as a rule, active = well fitted inhibition curve with a large enough effect; inconclusive = small, poorly fitted or top-dose-only effect; inactive = no such curve, though single readings can be large or run the other way.

Experiment: qHTS Primary assay for Inhibitors of Plasmodium falciparum Dd2 growth in vitro; note: nearly all actives have a fitted effect of over 65% in size
Settings: P. falciparum Dd2 growth, SYBR Green, 72 h; series mostly up to 28.9 µM
Summary of the method: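 Infected erythrocytes (Dd2, 0.3% parasitemia, 2.5% hematocrit final) are added to compound in RPMI-1640/Albumax II medium, grown 72 h at 37C in low oxygen, then lysed with saponin/Triton-X containing SYBR Green and read by fluorescence.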
Potency is the fitted concentration of half-maximal effect.

Row | Structure (SMILES) | Potency | activity, negative = inhibition
1 | COc1ccc(CCNC(=O)c2ccc3c(c2)sc2nc(-c4ccc(C)cc4)cn23)cc1OC | inactive | –
2 | CC(=O)N1Cc2ccccc2CC2(CCCN(Cc3ccncc3)C2)C1 (stereo unspecified) | inactive | –
3 | O=Cc1cccc(N2CCN(C(=O)N3CCCC3)CC2=O)c1 | inactive | –
4 | CN(C)c1ccc(C(CNS(=O)(=O)c2cc(F)ccc2F)N2CCOCC2)cc1 (stereo unspecified) | inactive | –
5 | COc1ccc(C2Cn3nnc(-c4noc(-c5ccccc5)n4)c3CO2)cc1 (stereo unspecified) | inactive | –
6 | COCCNC(=O)c1nc(-c2cc(Cl)cc(Cl)c2)c2ccccn12 | inactive | –
7 | CC(C)Cc1ccc(S(=O)(=O)N2CCCC2c2nncn2Cc2ccncc2)cc1 (stereo unspecified) | inactive | –
8 | c1ccc2c(c1)CCN2C1CN(Cc2cccc3ccccc23)C1 | inactive | –
9 | CC(C)c1nc(C2Cc3ccccc3N2S(=O)(=O)c2cn(C)cn2)no1 (stereo unspecified) | inactive | –
10 | Cc1noc(C)c1-c1cc(-c2cncnc2)cn2cncc12 | inactive | –
11 | COC[C@H]1CCCN1Cc1nc(C2(O)CCN(C(=O)C3CCOCC3)CC2)cs1 | inactive | –
12 | O=C1Nc2ccc(Br)cc2C(=O)N2CCN(C(=O)C3CCCCC3)C[C@H]12 | inactive | –
13 | Cn1ccnc1CNC(=O)C[C@@H]1C[C@H]2O[C@H](CNC(=O)NCc3ccccc3)[C@@H](O)[C@H]2O1 | inactive | –
14 | CCOC(=O)c1ccc(NC(=O)c2c(NCc3cccs3)sc3c2CCCC3)cc1 | 10 µM (active) | –
15 | CN(C)C[C@@H]1CN(C)C[C@H]1NC(=O)C1CCC1 | inactive | –
16 | COc1ccc(-c2noc([C@@H](C)NCc3ccc(F)cc3)c2C(=O)O)cc1 | inactive | –
17 | COc1cccc(CN2Cc3nc(Nc4cccc(F)c4)ccc3OCC2=O)c1 | inactive | –
18 | COc1cccc(NC(=O)c2c(OC)cc(=O)n3c2CCCC3)c1 | inactive | –
19 | CN(C)C[C@H]1C[C@@H](CO)CN(C(=O)CCc2ccncc2)C1 | inactive | –
20 | CCn1c2c(c(=O)n1Cc1ccccc1)CCN(C(=O)Cc1ccc3c(c1)OCO3)C2 | – | -4.73% [at 44.1 µM]
21 | Fc1cccc(CN2CCC(N3CC(OCC4CC4)C34CCCCC4)CC2)c1 (stereo unspecified) | 0.501 µM (active) | –
22 | Cc1nn(-c2ccc(C(C)C)cc2)c(C)c1[C@@H]1C=C[C@@H](NC(=O)Nc2ccccc2)C1 | 11.2 µM (active) | –
23 | COc1cc(C(=O)N2CCC(Cc3nc(-c4ccccc4)no3)CC2)cc(OC)c1OC | inactive | –
24 | Cc1ccc(NC(=O)C(=O)NCC(c2cccnc2)N2CCOCC2)cc1 (stereo unspecified) | inactive | –

Row | Structure (SMILES) | Potency | activity, negative = inhibition
25 | COc1ccc(NC(=O)C2CCCN(S(=O)(=O)c3cccc4nonc34)C2)cc1Cl (stereo unspecified) | inactive | –
26 | Cc1cccc(N2CCN(C(=O)c3cc4n(n3)CC(c3ccc(Cl)cc3)OC4)CC2)c1 (stereo unspecified) | inactive | –
27 | CCOc1ccc(C(=O)N2CCCC(c3noc(COC)n3)C2)cc1 (stereo unspecified) | inactive | –
28 | COc1ccc(C(=O)NC2CCN(c3cc(-c4cccs4)[nH]n3)C2)cc1F (stereo unspecified) | inactive | –
29 | O=C1CCC(C(=O)NCc2ccc(-c3cnc4c(Oc5ccccc5)nccn34)cc2)N1 (stereo unspecified) | inactive | –
30 | COCCCNC(=O)c1cc(C2CC2)nc2onc(C3CCCN3)c12 (stereo unspecified) | inactive | –
31 | CC(C)c1ccc(NC(=O)c2cc(S(=O)(=O)N3CCc4ccccc4C3)ccc2F)cc1 | inactive | –
32 | C[S+](=O)([O-])N1CC2ON=C(C(=O)N3CCCC3)C2C1 (stereo unspecified) | inactive | –
33 | CCOC(=O)c1c(C)[nH]c(CCC(=O)NCCCN2CCN(c3cccc(Cl)c3)CC2)c1C | inactive | –
34 | CCCCC(CC)CNC(=O)C1CCN(S(=O)(=O)c2cccc3nsnc23)CC1 (stereo unspecified) | inactive | –
35 | CCn1cc(CN2CCC(N3CC(OCC4CC4)C34CCCCC4)CC2)cn1 (stereo unspecified) | 1.41 µM (active) | –
36 | Cc1ccc(S(=O)(=O)NC[C@H]2C[C@@H]3CCN2C[C@@H]3CN2CCN(c3ncccn3)CC2)cc1 | inactive | –
37 | Oc1ccccc1CNC1(Cc2cc(CN3CCOCC3)on2)COC1 | – | 14% [at 44.1 µM]
38 | Cc1noc(C)c1C(=O)N1CC(N(Cc2cccnc2)CC(C)C)C1 | inactive | –
39 | CCn1cc(-c2ccccc2)cc1C(=O)NCc1ccccn1 | inactive | –
40 | C=CCNC(=O)C1N(C(C)C)C(=O)C12CCCCC2 (stereo unspecified) | inactive | –
41 | COc1cccc(CNC(=O)Cn2c(C)cc3nc4n(c(=O)c32)CCCC4)c1 | inactive | –
42 | CCOC(=O)c1ccc(NC(=O)CCS(=O)(=O)c2ccc3c(c2)oc(=O)n3C)cc1 | inactive | –
43 | COc1cc2c(cc1OCc1ccncc1)NC(=O)C21CCN(c2ncccn2)CC1 | inactive | –
44 | C[C@]1(O)CCN(C(=O)c2ccc(N3CC(=O)NC3=O)cc2)C[C@@H]1O | inactive | –
45 | Cc1cccc(-n2nc(-c3c(C)nc4scc(CC(=O)NCc5ccco5)n4c3=O)cc2C)c1C | inactive | –
46 | Cc1nnc(N2CCCC(C(=O)NCCN(C)C)C2)c2nn(-c3ccccc3)c(C)c12 (stereo unspecified) | inactive | –
47 | NC(=O)CCNC(=O)C1=C[C@@H](NC(=O)CC2(CC(=O)O)CCCC2)[C@@H](O)[C@H](O)C1 | inactive | –
48 | COc1ccc(-c2cc(N3CCCC(NC(=O)c4cc(F)ccc4Cl)C3)n[nH]2)cc1 (stereo unspecified) | 8.91 µM (active) | –

Row | Structure (SMILES) | Potency | activity, negative = inhibition
49 | CC(C)c1ccc(NC(=O)Cn2c3ncccc3c(=O)n2-c2ccccc2)cc1 | inactive | –
50 | COc1ccc(-c2ccc3c(c2)C(=O)N2CCN(C(=O)CC4(CC(=O)O)CCCC4)C[C@H]2C(=O)N3)cc1 | inactive | –
51 | COc1ccccc1-c1cc(C(F)(F)F)nc(S(=O)(=O)CCCC(=O)Nc2ccc(F)cc2F)n1 | 8.91 µM (active) | –
52 | COc1ccc(S(=O)(=O)N[C@H]2C[C@H]3C(=O)NC[C@@H](CCC(=O)N4CCc5ccccc54)N3C2)cc1 | inactive | –
53 | O=C1CC2CCN(Cc3cccnc3)CC2CCN1 (stereo unspecified) | – | 9.65% [at 44.1 µM]
54 | O=C1c2cc(N3CCOCC3)nc(-c3cccnc3)c2CN1C1COC1 | inactive | –
55 | CCN1CCN(C(=O)C23CCCC=C2N(C2CCCC2)C(=O)CC3)CC1 (stereo unspecified) | inactive | –
56 | O=C(c1cnccn1)N1CC2CC(C1)[C@H]1CCCC(=O)N1C2 (stereo partly specified) | inactive | –
57 | CC(C)(C)c1ccnc(N[C@H]2CO[C@H]3[C@@H]2OC[C@H]3OC(=O)Nc2cccc(C(F)(F)F)c2)n1 | inactive | –
58 | Cc1nn(Cc2ccccc2)c(C)c1[C@@H]1C=C[C@@H](NC(=O)NC2CCCCC2)C1 | inactive | –
59 | Cc1ccccc1N(C)C1CN(Cc2cccc3ccccc23)C1 | 10 µM (active) | –
60 | O=C(Nc1ccccc1)[C@H]1CN2CCC1C[C@@H]2Cn1cc(CO)nn1 (stereo partly specified) | inactive | –
61 | COc1ccc(-c2cc(CC3(N(Cc4ccc(CO)o4)Cc4ccc(CO)o4)COC3)no2)cc1 | inactive | –
62 | Cc1ccccc1CN1CCC(CNC(=O)c2cc3ccc4cccnc4c3[nH]2)CC1 | 10 µM (active) | –
63 | CCC(C(=O)NCCn1ccn2nc(-c3ccc(F)cc3)cc2c1=O)c1ccccc1 (stereo unspecified) | inactive | –
64 | C=CCN(C)C[C@H]1CN2CC[C@H]1C[C@@H]2CNC(=O)Nc1cccc(SC)c1 | inactive | –
65 | CN(Cc1nc2ccsc2c(=O)[nH]1)C(=O)C1NCCc2[nH]cnc21 (stereo unspecified) | inactive | –
66 | CCN(Cc1ccccc1)C(=O)CCS(=O)(=O)c1ccc2c(c1)oc(=O)n2C | inactive | –
67 | O=C(c1cccc(Cl)c1)N1CCN(c2cc(-c3cccs3)[nH]n2)CC1 | inactive | –
68 | COc1ccccc1C(=O)NCCn1cc(SCc2ccccc2Cl)c2ccccc21 | 3.98 µM (active) | –
69 | O=C(NC1CCCc2c1[nH]c1ccc(F)cc21)c1n[nH]c2c1CCCC2 (stereo unspecified) | inactive | –
70 | COc1ccc(-c2cc(N3CCC(NC(=O)c4cccc(C)c4)CC3)n[nH]2)cc1 | inactive | –
71 | COc1ccc(-c2cc([C@H]3CN4CC[C@H]3C[C@@H]4CNC(=O)C3CC3)n(C)n2)cc1OC | inactive | –
72 | COc1ccc(-c2cc(-c3cnc4[nH]ccc4c3)cn3cncc23)cn1 | 4.47 µM (active) | –

Row | Structure (SMILES) | Potency | activity, negative = inhibition
73 | O=C(Cn1cc(SCc2cccc(Cl)c2)c2ccccc21)N1CCCCC1 | inactive | –
74 | COc1ccc(-c2cc([C@H]3CN4CC[C@H]3C[C@@H]4CNC(=O)c3ccccc3)n(C)n2)cc1OC | 11.2 µM (active) | –
75 | COC[C@H]1CCCN1Cc1nc(C2(O)CCN(CC3CCCCC3)CC2)cs1 | 10 µM (active) | –
76 | COCC(=O)NC[C@H]1CCN(Cc2cn(C)c3ccccc23)C[C@H]1N(C)C | inactive | –
77 | CN1C(=O)[C@H]2CN(Cc3ccccc3Cl)C[C@H]2C1=O | inactive | –
78 | CC1Oc2ccc(NC(=O)c3ccc([N+](=O)[O-])cc3)cc2CN(Cc2ccccc2)C1=O (stereo unspecified) | inactive | –
79 | COCCN1CCCCCC(O)c2cc(C(=O)Nc3cccc(OC)c3)ccc21 (stereo unspecified) | inactive | –
80 | COc1ccc(CN2CCOc3nc(-c4cc(F)cc(OC)c4)ncc3C2=O)cc1 | inactive | –
81 | Cc1c(Cl)cccc1NC(=O)CCS(=O)(=O)c1ccc2c(c1)oc(=O)n2C | 3.16 µM (active) | –
82 | N#Cc1ccccc1NC(=O)c1cc2n(n1)CC(c1ccc(Br)cc1)OC2 (stereo unspecified) | inactive | –
83 | COc1cccc(C(=O)N2CCC(N3C[C@H](O)C[C@H]3C(=O)N3CCC(N4CCCCC4)CC3)CC2)c1 | inactive | –
84 | Cc1nn(-c2ccccc2)c(C)c1CC(=O)NC1CCCc2c1[nH]c1ccccc21 (stereo unspecified) | inactive | –
85 | Cc1cccc(C(=O)Nc2ccc(-c3nc4ccccc4s3)c(C)c2)c1 | inactive | –
86 | Cc1cn2nc(C(=O)N3CCC(NC(=O)c4ccc(C#N)cc4)CC3)cc2c(=O)[nH]1 | inactive | –
87 | COc1ccc(-c2cc(N3CCC(NC(=O)c4ccoc4)CC3)n[nH]2)cc1 | 0.794 µM (active) | –
88 | CCC(CC)C(=O)NC[C@H]1O[C@H](Cc2cc(-c3ccc(F)cc3)on2)CC[C@@H]1O | inactive | –
89 | COc1cccc(C(=O)N2CCCN(C(=O)C3CC3)c3ccccc32)c1OC | inactive | –
90 | COc1cccc(CN2CCc3c(cc(C(=O)NCCN4CCCCC4)n3C)C2)c1 | 3.98 µM (active) | –
91 | COCCOC1CN(C2CCN(C(=O)C3CCOCC3)CC2)C12CCCCC2 (stereo unspecified) | inactive | –
92 | CCOc1ccc(CCNC(=O)c2ccc3c(c2)sc2nc(-c4ccc(F)cc4)cn23)cc1OCC | 5.62 µM (active) | –
93 | Cc1nc(C(=O)N2CC[C@H](NC(=O)c3snnc3C)C[C@H]2C(=O)N[C@H](CC(C)C)C(N)=O)cs1 | inactive | –
94 | Cc1oc2ccn(Cc3ccccc3F)c(=O)c2c1C(=O)NCc1cccnc1 | inactive | –
95 | CCOc1ccc(C(=O)N2CCN(c3cc(-c4cccs4)[nH]n3)CC2)cc1 | inactive | –
96 | CC(C)c1nc(-c2ccc(OC3CCN(C(=O)CCc4nc5ccccc5[nH]4)C3)cc2)no1 (stereo unspecified) | 1.26 µM (active) | –
